HT1080 IDH1KD tx = qHTS for induction of synthetic lethality in tumor cells producing 2HG: qHTS for the HT-1080-IDH1KD cell line; Potency, µM (doses to about 46.1 µM), without a hit: top-dose activity, negative = toxicity, usual class: cytotoxic; HT-1080 IDH1 knockdown viability, ATP luminescence, 48 h; 2% of 360,000 active;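 note: potency is the fitted concentration of half-maximal effect; 0% = DMSO wells and -100% = cell-free medium wells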
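Viability of IDH1-knockdown HT-1080 fibrosarcoma cells was assessed by CellTiter-Glo after 48 h at 37 °C with titrated compound; concentration-effect curves were classified by fit quality and response size.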
IL1B secr inh = qHTS for Inhibitors of Inflammasome Signaling: IL-1-beta AlphaLISA Primary Screen | THP-1 LPS/ATP IL-1B secretion, AlphaLISA, 16 h; active compounds read low | activity change, % at 57.5 µM | 4.7% of 360,000 active | AID 743279, 2014; in the data active = activity change below about -50%; inconclusive = mostly about -30% to -49%
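THP-1 cells pretreated 1 hr with compounds (up to 57.5 uM final), then stimulated with LPS (250 ng/mL final) plus ATP (1.25 mM final); secreted IL-1B measured by AlphaLISA after 16 hr, decreased signal indicating inhibition.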
HT1080-NT tox = qHTS for induction of synthetic lethality in tumor cells producing 2HG: qHTS for the HT-1080-NT fibrosarcoma cell line; 1.6% of 360,000 active; HT-1080-NT fibrosarcoma viability, CellTiter-Glo ATP luminescence, 48 h; Potency, µM (top dose mostly 46.1 µM), for inactives: top-dose activity, negative = less viability, most hits filed as cytotoxic;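 note: NT is the 2HG producing partner of a matched IDH1 knockdown line; potency is the fitted concentration of half-maximal effect; 0% = DMSO-treated cells and -100% = media-only wells without cells; nearly all actives have a fitted effect of over 55% in size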
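HT-1080-NT fibrosarcoma cells (2HG-overproducing), 750 cells/well in RPMI with 5% FBS, dosed after 2 h and incubated 48 h at 37C. CellTiter-Glo luminescence normalized to DMSO and no-cell wells; concentration-response curves fitted and classed.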
DT40 TDP1 no CPT = qHTS for Inhibitors of human tyrosyl-DNA phosphodiesterase 1 (TDP1): qHTS in cells in absence of CPT. DT40 Tdp1-/- hTDP1 cells, no CPT, ATP luminescence, 48 h. Potency, µM (highest dose often 46.2 µM), for inactives: at the top dose activity change, negative = growth inhibition, most hits filed as inhibitors. 15% of 420,000 active. AID 686978, 2013; note: potency is the fitted concentration of half-maximal effect; nearly all actives have a fitted effect of over 55% in size
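Chicken DT40 Tdp1-/- cells stably complemented with human TDP1 were seeded at 400 cells/well with DMSO in place of 20 nM camptothecin. After compound pinning, cells grew at least 48 hr at 37 °C; viability read by CellTiter-Glo luminescence.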
DT40 TDP1 CPT = qHTS for Inhibitors of human tyrosyl-DNA phosphodiesterase 1 (TDP1): qHTS in cells in presence of CPT; chicken DT40 Tdp1-/-;hTDP1 cells + 20 nM CPT, ATP luminescence, 48 h; Potency, µM (titrated, usually from 46.2 µM), without a hit: at the highest dose activity change, negative = growth inhibition, usual class: inhibitors; 12% of 420,000 active; note: potency is the fitted concentration of half-maximal effect; nearly all actives have a fitted effect of over 55% in size
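Chicken DT40 Tdp1-/- cells stably complemented with human TDP1 were seeded at 400 cells/well in medium containing 20 nM camptothecin, exposed to pin-transferred compounds, and grown at 37 °C for at least 48 hr. Viability was read as ATP luminescence.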
Starred values were filed as active, the others as inactive. The list is not random: actives were taken first. Their share in the collection is about 19%. Unless noted, calls come from the whole dose curve; as a rule, active = well fitted curve in the direction sought with a large enough effect; inconclusive = small, poorly fitted or top-dose-only effect, or another doubt; inactive = no such curve, though single readings can be large; an effect the other way counts as inactive or inconclusive. Unless noted, % is set by controls: 0 for no effect and ±100 for the full control effect.

CCN(CC)CC(C)CNC(=O)c1cc(-c2ccc(Br)s2)nc2ccccc12 (stereo not given) was read as DT40 TDP1 no CPT 9.2µM* and DT40 TDP1 CPT 8.2µM*.
For COc1ccc(CNC(=O)C2=CC(c3cccc(OC)c3)=NS(=O)(=O)N2C)cc1 the results were DT40 TDP1 no CPT 9% and DT40 TDP1 CPT 8%.
For Cc1onc(-c2ccccc2)c1C(=O)Nc1nnc(CC(C)(C)C)s1 the results were HT1080 IDH1KD tx 18%, IL1B secr inh 56, HT1080-NT tox 15%, DT40 TDP1 no CPT 2% and DT40 TDP1 CPT -5%.
For CC(C)n1c(=O)nc(-c2ccccc2)c2cc3c(cc21)OCO3 the results were HT1080 IDH1KD tx 13%, IL1B secr inh -5, HT1080-NT tox 5%, DT40 TDP1 no CPT inconclusive and DT40 TDP1 CPT 2%.
Screening NCC1OC(n2cnc3c(N)ncnc32)CC1O (stereo not given) returned HT1080 IDH1KD tx 13%, IL1B secr inh 1, HT1080-NT tox 11%, DT40 TDP1 no CPT -19% and DT40 TDP1 CPT -7%.
Screening Cc1ccc(S(=O)(=O)N2CCCCC2CCNC(=O)C(=O)NCC2CCCO2)cc1 (stereo not given) returned HT1080 IDH1KD tx -1%, IL1B secr inh inconclusive, HT1080-NT tox -1%, DT40 TDP1 no CPT -23% and DT40 TDP1 CPT inconclusive.
Screening COCCNc1nc(-c2ccoc2)nc2ccccc12 returned DT40 TDP1 no CPT -20% and DT40 TDP1 CPT inconclusive.
CC(C)c1ccc(CNc2nc(NCC3CC3)nc3ccsc23)cc1 was read as HT1080 IDH1KD tx 18µM*, IL1B secr inh -30, HT1080-NT tox 23µM*, DT40 TDP1 no CPT 10µM* and DT40 TDP1 CPT 9.2µM*.
Cc1ccc(CN(C(=O)COc2ccc(Cl)c(C)c2)c2ccccn2)o1 was read as DT40 TDP1 no CPT 15µM* and DT40 TDP1 CPT inconclusive.
Cc1ccc(NC(=O)Cc2ccc(Cl)c(Cl)c2)cc1S(=O)(=O)N(C)C was read as HT1080 IDH1KD tx -22%, IL1B secr inh -24, HT1080-NT tox 1%, DT40 TDP1 no CPT 23µM* and DT40 TDP1 CPT inconclusive.
CC(=O)Nc1cccc(NC(=O)CCNC(=O)c2ccccc2)c1 was read as HT1080 IDH1KD tx 10%, IL1B secr inh -1, HT1080-NT tox 12%, DT40 TDP1 no CPT -11% and DT40 TDP1 CPT 18%.
For O=C(CSc1nccn(-c2ccc3c(c2)OCCO3)c1=O)Nc1ccccc1 the results were HT1080 IDH1KD tx -5%, IL1B secr inh -6, HT1080-NT tox 2%, DT40 TDP1 no CPT inconclusive and DT40 TDP1 CPT inconclusive.
`COc1cc(OC)c(Cl)cc1N` gave HT1080 IDH1KD tx 6%, IL1B secr inh -7, HT1080-NT tox 5%, DT40 TDP1 no CPT 16µM* and DT40 TDP1 CPT inconclusive.
Screening COc1cccc(CNc2nc(NC(C)C)nc3ccsc23)c1OC returned HT1080 IDH1KD tx -19%, IL1B secr inh -81*, HT1080-NT tox 15µM*, DT40 TDP1 no CPT 21µM* and DT40 TDP1 CPT 18µM*.
`O=c1c2cc(N3CCOCC3)ccc2[nH]c(=S)n1Cc1cccc(Cl)c1` gave HT1080 IDH1KD tx inconclusive, IL1B secr inh 21, HT1080-NT tox inconclusive, DT40 TDP1 no CPT inconclusive and DT40 TDP1 CPT 21µM*.
For O=[N+]([O-])c1ccc(S(=O)(=O)c2ccccc2)nc1 the results were HT1080 IDH1KD tx 5.8µM*, IL1B secr inh 0, HT1080-NT tox 5.8µM*, DT40 TDP1 no CPT 0.92µM* and DT40 TDP1 CPT 0.52µM*.
`COc1cccc(O)c1CN1CCCC(C(=O)c2cccc(C(F)(F)F)c2)C1` (stereo not given) gave HT1080 IDH1KD tx inconclusive, IL1B secr inh -22, HT1080-NT tox -14%, DT40 TDP1 no CPT 23µM* and DT40 TDP1 CPT 16µM*.
COc1ccc(CNC(=O)O[C@H]2Cn3c(=O)ccc(=O)n3[C@@H]3CN(S(=O)(=O)c4ccc(C)cc4)C[C@]23O)cc1OC was read as HT1080 IDH1KD tx 0%, IL1B secr inh -8, HT1080-NT tox 3%, DT40 TDP1 no CPT -25% and DT40 TDP1 CPT -26%.
`CCn1c2c(c3cc(OCC(C)C)ccc31)CCCC2=O` gave HT1080 IDH1KD tx -26%, IL1B secr inh inconclusive, HT1080-NT tox -25%, DT40 TDP1 no CPT 21µM* and DT40 TDP1 CPT 16µM*.
For Cc1ccc(Cn2c(CN3CCC(C(=O)O)CC3)cc3ccccc32)cc1 the results were DT40 TDP1 no CPT -27% and DT40 TDP1 CPT -30%.
Screening COc1ccc(N2CCN(S(=O)(=O)c3cc(-c4cc(C)no4)ccc3C(C)C)CC2)cc1 returned HT1080 IDH1KD tx 11%, IL1B secr inh -1, HT1080-NT tox 18%, DT40 TDP1 no CPT inconclusive and DT40 TDP1 CPT inconclusive.
For Cc1ccc(NC(=O)COC(=O)/C(=C/c2cccs2)c2cccs2)cc1S(=O)(=O)N(C)C the results were HT1080 IDH1KD tx -8%, IL1B secr inh -4, HT1080-NT tox -8%, DT40 TDP1 no CPT 15µM* and DT40 TDP1 CPT 16µM*.
Screening COc1ccc(NC(=O)c2cc(C3CCCCN3S(=O)(=O)c3ccccc3)on2)c(C)c1 (stereo not given) returned HT1080 IDH1KD tx -20%, IL1B secr inh -2, HT1080-NT tox -10%, DT40 TDP1 no CPT 8.2µM* and DT40 TDP1 CPT inconclusive.
For CCN(CC)S(=O)(=O)c1ccc(C(=O)Nc2nnc(COC)o2)cc1 the results were HT1080 IDH1KD tx -3%, IL1B secr inh 0, HT1080-NT tox -9%, DT40 TDP1 no CPT 7% and DT40 TDP1 CPT 2%.
`C#CCOCCOCCOCCNc1nc(N2CCOCC2)nc(N2CCN(C(=O)[C@H]([C@@H](C)CC)n3cc(CCCCN)nn3)CC2)n1` gave HT1080 IDH1KD tx 4%, IL1B secr inh -12, HT1080-NT tox 9%, DT40 TDP1 no CPT 1% and DT40 TDP1 CPT -18%.
Screening NC(=S)N/N=C1\CCOc2ccc(Cl)cc21 returned HT1080 IDH1KD tx -15%, IL1B secr inh inconclusive, HT1080-NT tox -16%, DT40 TDP1 no CPT inconclusive and DT40 TDP1 CPT 18µM*.
`CC(=O)Oc1cccc(N2C(=O)c3cccc4c([N+](=O)[O-])ccc(c34)C2=O)c1` gave HT1080 IDH1KD tx -2%, IL1B secr inh -95*, HT1080-NT tox -2%, DT40 TDP1 no CPT 2.9µM* and DT40 TDP1 CPT 2.3µM*.
